In all, about 420,000 compounds went through this assay and about 64,000 (15%) were called active. Not shown: some 27% with an inconclusive outcome. The call rests on the fitted dose curve; in most records, active means well fitted inhibition curve with a large enough effect; inconclusive means small, poorly fitted or top-dose-only effect; inactive means flat fitted curve, though single readings scatter. Only a sample is shown. A call without a number means that no potency is given here.
Assay: qHTS for Inhibitors of human tyrosyl-DNA phosphodiesterase 1 (TDP1): qHTS in cells in absence of CPT; further: nearly all actives have a fitted effect of over 55% in size
Conditions: DT40 Tdp1-/- hTDP1 cells, no CPT, ATP luminescence, 48 h; activity change, negative = growth inhibition: at 46.2 µM (top of the series)
Procedure, shortened: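 DT40 Tdp1-/-;hTDP1 cells, no CPT (DMSO vehicle only), 400 cells/well; compounds pin-transferred; ≥48 hr, 37 °C; CellTiter-Glo 30 min RT dark, luminescence read.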
Potency means the concentration at half of the fitted maximal effect.

**Q.** With COc1cccc(-c2ccc(SCC(=O)N3CCN(c4ccccc4)CC3)nn2)c1 as the molecule, how does the Potency read?
**A.** 16.4 µM (active)

**Q.** Which Potency does the source give for COc1ccc2[nH]c(=O)c(C3c4cc(OC)c(OC)cc4CCN3C(=O)c3ccco3)cc2c1 (stereo not drawn) here?
**A.** inactive

**Q.** For Cc1noc(C)c1COC(=O)Cn1c(C)nc2ccccc21, which Potency is on record?
**A.** inactive

**Q.** With CN(Cc1ccccc1)Cc1ccccc1F as the molecule, how does the Potency read?
**A.** inactive

**Q.** For O=C(NCc1ccc2c(c1)OCO2)C12CC3CC(CC(C3)C1)C2, which Potency is on record?
**A.** inactive

**Q.** With CCOc1cc(C(=O)OCC(=O)Nc2cccc(C)c2)ccc1OCC(=O)N1CCOCC1 as the molecule, how does the Potency read?
**A.** inactive

**Q.** Which Potency does the source give for Cn1c(=O)c2c(ncn2CC(=O)N/N=C/c2cn[nH]c2-c2ccc(F)cc2)n(C)c1=O here?
**A.** inactive

**Q.** For COc1ccccc1NC(=O)c1ccc(N2CC3CC(C2)c2cccc(=O)n2C3)c(NC(=O)c2cccnc2)c1 (stereo not drawn), which Potency is on record?
**A.** inactive

**Q.** With COc1ccc(N(C(=O)CNC(=O)c2ccco2)C(C(=O)NCC2CCCO2)c2ccccc2)cc1Cl (stereo not drawn) as the molecule, how does the Potency read?
**A.** inactive

**Q.** With Cc1ccc(NC(=O)CCN2C(=O)c3ccccc3C2=O)cc1C as the molecule, how does the Potency read?
**A.** inactive

**Q.** For CC(C)Oc1ccc(CCc2nnc(SCC(=O)O)n2-c2ccccc2)cc1, which Potency is on record?
**A.** inactive

**Q.** Which Potency does the source give for CC(C)(C)NC(=O)NC(=O)COC(=O)Cn1c(C(F)(F)F)nc2ccccc21 here?
**A.** inactive

**Q.** For COc1ccc(CN2CCCC(CNC(=O)c3ccc(F)cc3)C2)cc1OC (stereo not drawn), which Potency is on record?
**A.** inactive

**Q.** Which Potency does the source give for N#CC(=C1CCCC1)c1nc(-c2ccc(Cl)cc2)cs1 here?
**A.** inactive

**Q.** For CCc1ccc(N2CC(C(=O)Nc3ccc(S(=O)(=O)Nc4nccs4)cc3)CC2=O)cc1 (stereo not drawn), which Potency is on record?
**A.** inactive

**Q.** Which Potency does the source give for O=C1/C(=C\c2ccc(O)cc2)CCC1CNc1ccc(Cl)cc1 (stereo not drawn) here?
**A.** 3.26 µM (active)

**Q.** With COc1ccccc1OCC(=O)Nc1ccccc1C(=O)NC1CC1 as the molecule, how does the Potency read?
**A.** inactive

**Q.** With COc1ccc(C(C)NC(=S)NC2CCCCC2)cc1OC (stereo not drawn) as the molecule, how does the Potency read?
**A.** inactive

**Q.** Which Potency does the source give for CC(C)(C)c1cc(=O)n2c(nc3ccccc32)[nH]1 here?
**A.** inactive

**Q.** For O=C(NCCc1ccccc1)c1cnc2sc(N3CCCC3)nn2c1=O, which Potency is on record?
**A.** 20.6 µM (active)

**Q.** With CCCCn1nnnc1C(c1ccccc1)N1CCN(c2ccccc2OC)CC1 (stereo not drawn) as the molecule, how does the Potency read?
**A.** 20.6 µM (active)

**Q.** For C=CCNC(=S)N/N=C/c1ccc(OCc2ccccc2)cc1, which Potency is on record?
**A.** inactive

**Q.** Which Potency does the source give for Cc1ccccc1SCC(=O)OCC(=O)N1CC(=O)Nc2ccccc21 here?
**A.** inactive

**Q.** Which Potency does the source give for Cc1nn(C)c(Oc2ccccc2)c1[N+](=O)[O-] here?
**A.** inactive

**Q.** For CCOC(=O)C1=C(NC(=S)NC(=O)c2ccccc2)c2ccccc2CC1(C)C, which Potency is on record?
**A.** inactive

**Q.** For CCOC(=O)c1[nH]c2ccc(OC)cc2c1NC(=O)N1CCOCC1, which Potency is on record?
**A.** inactive

**Q.** Which Potency does the source give for COC(=O)c1ccc(CNC(=O)C2CCC(=O)N(Cc3cccc(F)c3)C2)cc1 (stereo not drawn) here?
**A.** inactive

**Q.** For O=C1CCNCCN1[C@H](CO)Cc1ccccc1, which Potency is on record?
**A.** inactive

**Q.** Which Potency does the source give for CCc1ccc(OCC(=O)OC(C)C(=O)NC2CC2)cc1 (stereo not drawn) here?
**A.** inactive

**Q.** For CCc1ccc2nc3sc(C(=O)Nc4nnc(CC)s4)c(N)c3cc2c1, which Potency is on record?
**A.** 18.4 µM (active)

**Q.** Which Potency does the source give for Cc1ccc(C)c(N(CC(=O)NCc2ccco2)C(=O)CCC(=O)Nc2ccccn2)c1 here?
**A.** inactive

**Q.** For COc1cccc(-c2ccc3c(c2)S(=O)(=O)c2cccc(C(=O)O)c2C3=O)c1OC, which Potency is on record?
**A.** inactive

**Q.** Which Potency does the source give for CCOCCCN(C)C1CCN(C(=O)c2oc3ccccc3c2NC(=O)COc2cccc(C)c2)CC1 here?
**A.** inactive

**Q.** With Cc1ccc(CNC(=O)CCC(=O)N2CC(C)Sc3ccccc32)cc1 (stereo not drawn) as the molecule, how does the Potency read?
**A.** inactive

**Q.** Which Potency does the source give for Cc1ccc(CNC(=O)CCS(=O)(=O)c2ccc3c(c2)CC(C)N3C(=O)C2CC2)o1 (stereo not drawn) here?
**A.** 25.9 µM (active)

**Q.** With CC(=O)N(O)CCCCCNC(=O)CCC(=O)N(O)CCCCCNC(=O)CCC(=O)N(O)CCCCCNC(=O)CCC(=O)O as the molecule, how does the Potency read?
**A.** inactive

**Q.** For Cc1cccc(C(=O)N2CCN(S(=O)(=O)N3CCCCC3)CC2)c1, which Potency is on record?
**A.** inactive

**Q.** With CCOC(=O)c1c(S(=O)(=O)Nc2ccc(CN3CCC(C)CC3)cc2)c(C)n(C)c1C as the molecule, how does the Potency read?
**A.** inactive

**Q.** For CCOC(=O)/C=C/C(=O)OCC(=O)NC(c1ccccc1)c1ccccc1, which Potency is on record?
**A.** 8.2 µM (active)

**Q.** Which Potency does the source give for CC(C)CC(=O)NCC(c1ccc2c(c1)OCO2)N1CCN(c2ccc(F)cc2)CC1 (stereo not drawn) here?
**A.** 25.9 µM (active)

**Q.** Which Potency does the source give for CCCCCNC(=O)C1C(=O)Nc2ccccc2C(=O)N1C(C)(C)C (stereo not drawn) here?
**A.** inactive

**Q.** With O=C(NCCc1ccccc1)c1c[nH]c2ccc(F)cc2c1=O as the molecule, how does the Potency read?
**A.** inactive

**Q.** Which Potency does the source give for CC(=O)N1CCCc2ccc(NS(=O)(=O)c3ccc(F)cc3F)cc21 here?
**A.** inactive

**Q.** Which Potency does the source give for C[C@@H](O)c1nc2ccccc2n1N here?
**A.** inactive

**Q.** For CCOC(=O)c1sc(=S)n(-c2cccc(OC)c2)c1N, which Potency is on record?
**A.** 11.2 µM (active)

**Q.** For CSc1ccc(CN2CCC2(C)C(=O)NCc2ccccc2Br)cc1 (stereo not drawn), which Potency is on record?
**A.** 23.1 µM (active)

**Q.** For Cc1csc(CN(C)C(=O)CC2C(=O)NCCN2CC(C)(C)C)n1 (stereo not drawn), which Potency is on record?
**A.** inactive

**Q.** For Cc1ccc(C(C(=O)NCC2CCCO2)N(C(=O)c2snc(C(N)=O)c2N)c2ccc(C(C)C)cc2)o1 (stereo not drawn), which Potency is on record?
**A.** 18.4 µM (active)

**Q.** For Cc1ccccc1NC(=O)c1cc(S(=O)(=O)N2CCOCC2)cs1, which Potency is on record?
**A.** inactive

**Q.** Which Potency does the source give for CCOc1ccc(OCC)c(NC(=O)C(NS(=O)(=O)c2ccc3c(c2)oc(=O)n3C)C(C)C)c1 (stereo not drawn) here?
**A.** inactive

**Q.** For C[C@@H]1CCCCO[C@H](CN(C)Cc2ccccc2)[C@@H](C)CN([C@H](C)CO)C(=O)c2cc(NS(=O)(=O)c3ccc(Cl)cc3)ccc2O1, which Potency is on record?
**A.** 16.4 µM (active)

**Q.** For O=C(COc1ccc2c(C(F)(F)F)cc(=O)oc2c1)Nc1ccc2c(c1)OCCO2, which Potency is on record?
**A.** inactive

**Q.** For Nn1c(SCC(=O)Nc2ccc3c(c2)CCC3)nnc1C1CC1, which Potency is on record?
**A.** inactive

**Q.** Which Potency does the source give for CCOC(=O)C1=C(CC)Nc2ccccc2N=C1N here?
**A.** inactive

**Q.** With CCS(=O)(=O)n1nc(-c2ccccc2)nc1SCc1ccccc1 as the molecule, how does the Potency read?
**A.** inactive

**Q.** Which Potency does the source give for NNC(=O)CSc1nnc(-c2ccccc2)n1-c1ccccc1 here?
**A.** inactive

**Q.** For Cc1ccc(S(=O)(=O)N(CC(O)CN2CCCCC2)c2cccc([N+](=O)[O-])c2)cc1 (stereo not drawn), which Potency is on record?
**A.** inactive

**Q.** With CN1OC[C@@H]2CN(C(=O)C(C)(C)C)[C@H](c3ccc(-n4ccnc4)cc3)C[C@@H]21 as the molecule, how does the Potency read?
**A.** inactive

**Q.** For CC1CCCCC12NC(=O)N(CC(=O)N1CCN(c3ccccc3)CC1)C2=O (stereo not drawn), which Potency is on record?
**A.** inactive

**Q.** For O=c1c([N+](=O)[O-])cccn1Cc1ccc(F)cc1Cl, which Potency is on record?
**A.** 20.6 µM (active)

**Q.** For O=C(CN1CCN(c2ccc(O)cc2)CC1)Nc1ccc(-c2ccccc2)cc1, which Potency is on record?
**A.** inactive

**Q.** For CCCCCCn1c(CN2CCCCC2)nc2c1c(=O)n(C)c(=O)n2C, which Potency is on record?
**A.** 20.6 µM (active)

**Q.** With CCN(CC(=O)NCc1cccs1)S(=O)(=O)c1ccc(NC(C)=O)cc1 as the molecule, how does the Potency read?
**A.** inactive
